The record followed here is PubChem BioAssay.

The structures appear in SMILES notation. Inconclusive results are not listed. Calls of active or inactive are those of the source.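 Rule for the calls, unless noted: active = normalized viability below 100% at a tested concentration; inactive = the rest.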

Test [1] can be described thus: growth inhibition of DIPG glioma cells, dose response, cell-based, SU-DIPG-XVII, MIPE5.0, CellTiter-Glo, qHTS (AID 1347060; cut-off not given, nearly all actives have AC50 up to about 26 µM;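 note: cells exposed to compound for 48 hours before viability readout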). As to conditions: SU-DIPG-XVII viability, CellTiter-Glo ATP luminescence.
Test [2] is described as follows: growth inhibition of DIPG glioma cells, dose response, cell-based, SU-DIPG-XIII, MIPE4.0, CellTiter-Glo, qHTS (AID 1347061; cut-off not given, nearly all actives have AC50 up to about 37 µM;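 note: cells exposed to compound for 48 hours before readout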). The settings on record: SU-DIPG-XIII viability, CellTiter-Glo ATP luminescence. For orientation: In ATP-based viability assays light output follows the ATP content of the culture.
Test [3] is described as follows: growth inhibition of DIPG glioma cells, dose response, cell-based, JHH-DIPG-1, MIPE4.0, CellTiter-Glo, qHTS (AID 1347062; cut-off not given, nearly all actives have AC50 up to about 27 µM;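 for AC50: cells exposed to compound for two days before readout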). The settings on record: JHH-DIPG-1 viability, CellTiter-Glo ATP luminescence.
Test [4] in a line: growth inhibition of DIPG glioma cells, dose response, cell-based, SU-DIPG-IV, MIPE4.0, CellTiter-Glo, qHTS (AID 1347063; cut-off not given, nearly all actives have AC50 up to about 30 µM;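 note: compound exposure lasted 48 hours before the viability readout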). As to conditions: SU-DIPG-IV viability, CellTiter-Glo ATP luminescence.
The nature of test [5]: viability loss in pontine glioma line – cell-based, SU-DIPG-XXV, MIPE5.0, CellTiter-Glo, qHTS, dose response (AID 1347065; cut-off not given, nearly all actives have AC50 up to about 26 µM;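 note: cells exposed to compound for 48 hours before ATP readout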). As to conditions: CellTiter-Glo ATP luminescence.
The nature of test [6]: SU-DIPG-VI glioma cell viability, MIPE4.0 library, CellTiter-Glo luminescence, qHTS (AID 1347066; cut-off not given, nearly all actives have AC50 up to about 30 µM;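 note: cells exposed to compound for 48 hours before readout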). The settings on record: CellTiter-Glo ATP luminescence.
A short description of test [7]: JHH-DIPG-1 glioma cell viability, MIPE5.0 library, CellTiter-Glo luminescence, qHTS (AID 1347067; cut-off not given, nearly all actives have AC50 up to about 26 µM;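 note: cells exposed to compound for 48 hours before readout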). The settings on record: JHH-DIPG-1 glioma viability, CellTiter-Glo ATP luminescence.
A short description of test [8]: SU-DIPG-XXV glioma cell viability, MIPE5.0 library, qHTS (AID 1347068; cut-off not given, nearly all actives have IC50 up to about 30 µM;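 note: cells exposed to compound for 48 hours before viability readout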). Background: In qHTS, concentration-response curves come from the screen itself.
Test [9] can be described thus: sensitizers of A549 cells to miR-34 induction, primary screen, imaging, A549 dox-inducible miR-34, nuclei and caspase counts (AID 1347080;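 active = compounds whose cell count with miR-34 switched on is under 0.7 times the count with it off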). The settings on record: A549 miR-34 inducible, Hoechst nuclei count, 48 h.
Test [10] is described as follows: survival rescue of mitochondrial mutant cells in low glucose, primary screen, MELAS cybrids, Rieske KO mouse fibroblasts, CellTiter-Glo (AID 1508586;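 active = mean z-score across replicates of 1.96 or higher in either the MELAS or the Rieske mutant cell line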;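 note: z relative to plate mean and SD of compound and empty wells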).
Test [11] is described as follows: modifiers of HSF1 nuclear foci, imaging, Selleck Cancer Library (AID 1347162; in the data active = plate-normalised HSF1 focus index below about 0.46). The settings on record: human cells, at 10 µM; SSMD: measured here: HSF1 foci SSMD mean; cell count: measured here: cell number; plate-normalised HSF1 focus index: stronger effect = lower value.
A short description of test [12]: ovarian cancer cell viability with rucaparib, profiling panel, oncology-focused library, rucaparib conditional (AID 1508598). The settings on record: patient-derived ovarian cancer cells, CellTiter-Glo viability, 144 h, stronger effect = lower value.
[13] abbreviates: stronger effect = lower value, cell number ratio, induced over uninduced.
Setting [14] is: measured here: relative caspase fold change +Dox/-Dox.
The mark [15] stands for this setting: measured here: total cells with miR-34 induction, stronger effect = lower value.
Setting [16] is: measured here: total cells without miR-34 induction.
Setting [17] is: MELAS cybrid survival, CellTiter-Glo 48 h, stronger effect = higher value.
Where [18] appears, read: Rieske KO mouse fibroblast survival, CellTiter-Glo 72 h.

`Cc1[nH]nc2ccc(-c3cncc(OC[C@@H](N)Cc4ccccc4)c3)cc12`: the concentration at half-maximal activity (AC50) (in general, the concentration at which the activity in the assay is half-maximal) is 1.66 µM (active) in test [1]; 4.69 µM (active) in test [2]; 1.18 µM (active) in test [3]; 2.64 µM (active) in [4]; 1.48 µM (active) in test [5]; 10.5 µM (active) in [6]. For the same compound, in test [7], the concentration at half-maximal activity (AC50) is 1.48 µM (active). Besides, in test [8], the IC50 (as a rule, the concentration that inhibits the measured activity by half) was 1.66 µM (active).

For the compound `O=C(O)c1ccc(Nc2ncc3c(n2)-c2ccc(Cl)cc2C(c2c(F)cccc2F)=NC3)cc1`, the values for the AC50 in [1], in test [5] and in [7] were 4.17 µM (active), 0.372 µM (active) and 16.6 µM (active), respectively. For the same compound, the outcome in test [2], in test [3], in test [4] and in test [6] was inactive. Further, the fold change was 0.96 (inactive) in [9] (setting [13]) and 0.787 in [9] (setting [14]). The cell count in test [9] (setting [15]) is 2100; in [9] (setting [16]), 2190. The z-score is -0.524 (inactive) in test [10] (setting [17]) and 0.65 in test [10] (setting [18]).

In the case of `O=C(NCCCNc1nc(Nc2cccc(NC(=O)N3CCCC3)c2)ncc1I)c1cccs1`, the half-maximal activity concentration (AC50) is 16.6 µM (active) in [1]; 20.9 µM (active) in [2]; 23.5 µM (active) in test [3]; 14.8 µM (active) in [4]; 3.72 µM (active) in test [5]; 20.9 µM (active) in test [6]. For the same compound, the fold change in test [9] (setting [13]) was 0.948 (inactive); in [9] (setting [14]) it was 1.03. Besides, the cell count in [9] (setting [15]) was 2780; in test [9] (setting [16]), 2940; in test [11] it was 7460. Besides, in [11], the SSMD was -3.5. Further, the plate-normalised HSF1 focus index in test [11] is 0.877 (inactive). Besides, the figures for the z-score in [10] (setting [17]) and in test [10] (setting [18]) were -0.385 (inactive) and -0.479, respectively. The viability (as a rule, a read-out of living cells in per cent, often relative to untreated cells) in test [12] (at 0.000305 µM, OCI-C5x cells, with rucaparib 10 µM, 100% = cells with rucaparib alone) was 115% (inactive); in [12] (at 0.000305 µM, OCI-C5x cells, without rucaparib) it was 106% (inactive); in test [12] (at 0.000305 µM, OCI-P5x cells, with rucaparib 20 µM, 100% = cells with rucaparib alone), 91.2% (active); in test [12] (at 0.000305 µM, OCI-P5x cells, without rucaparib), 89.1% (active); in test [12] (at 0.00122 µM, OCI-C5x cells, with rucaparib 10 µM, 100% = cells with rucaparib alone) it was 116% (inactive); in [12] (at 0.00122 µM, OCI-C5x cells, without rucaparib), 102% (inactive). The viability in [12] (at 0.00122 µM, OCI-P5x cells, with rucaparib 20 µM, 100% = cells with rucaparib alone) is 97.1% (active); in test [12] (at 0.00122 µM, OCI-P5x cells, without rucaparib), 94.8% (active); in test [12] (at 0.00488 µM, OCI-C5x cells, with rucaparib 10 µM, 100% = cells with rucaparib alone), 110% (inactive); in [12] (at 0.00488 µM, OCI-C5x cells, without rucaparib) it was 97.8% (active); in [12] (at 0.00488 µM, OCI-P5x cells, with rucaparib 20 µM, 100% = cells with rucaparib alone), 97.7% (active); in test [12] (at 0.00488 µM, OCI-P5x cells, without rucaparib) it was 103% (inactive). Besides, the viability in [12] (at 0.0195 µM, OCI-C5x cells, with rucaparib 10 µM, 100% = cells with rucaparib alone) is 112% (inactive); in [12] (at 0.0195 µM, OCI-C5x cells, without rucaparib), 102% (inactive); in test [12] (at 0.0195 µM, OCI-P5x cells, with rucaparib 20 µM, 100% = cells with rucaparib alone), 104% (inactive); in test [12] (at 0.0195 µM, OCI-P5x cells, without rucaparib), 101% (inactive); in test [12] (at 0.0781 µM, OCI-C5x cells, with rucaparib 10 µM, 100% = cells with rucaparib alone) it was 123% (inactive); in test [12] (at 0.0781 µM, OCI-C5x cells, without rucaparib), 112% (inactive). Further, the viability in [12] (at 0.0781 µM, OCI-P5x cells, with rucaparib 20 µM, 100% = cells with rucaparib alone) is 99.5% (active); in test [12] (at 0.0781 µM, OCI-P5x cells, without rucaparib) it was 106% (inactive); in [12] (at 0.313 µM, OCI-C5x cells, with rucaparib 10 µM, 100% = cells with rucaparib alone), 137% (inactive); in test [12] (at 0.313 µM, OCI-C5x cells, without rucaparib), 120% (inactive); in test [12] (at 0.313 µM, OCI-P5x cells, with rucaparib 20 µM, 100% = cells with rucaparib alone), 98.3% (active); in test [12] (at 0.313 µM, OCI-P5x cells, without rucaparib), 99.8% (active). The viability in test [12] (at 1.25 µM, OCI-C5x cells, with rucaparib 10 µM, 100% = cells with rucaparib alone) was 122% (inactive); in test [12] (at 1.25 µM, OCI-C5x cells, without rucaparib), 120% (inactive); in [12] (at 1.25 µM, OCI-P5x cells, with rucaparib 20 µM, 100% = cells with rucaparib alone), 85.2% (active); in [12] (at 1.25 µM, OCI-P5x cells, without rucaparib), 99.1% (active); in [12] (at 5 µM, OCI-C5x cells, with rucaparib 10 µM, 100% = cells with rucaparib alone) it was 76.6% (active); in test [12] (at 5 µM, OCI-C5x cells, without rucaparib), 127% (inactive). The viability is 68.2% (active) in test [12] (at 5 µM, OCI-P5x cells, with rucaparib 20 µM, 100% = cells with rucaparib alone) and 91.4% (active) in test [12] (at 5 µM, OCI-P5x cells, without rucaparib).
